Source: PubChem BioAssay
Compounds with a hit are over-represented: about 11% of the library has one in this group of screens.
PNC assembly inh: perinucleolar compartment assembly inhibition | PC3M PTB-GFP, PNC prevalence imaging, 16 h; hits give low values | activity change (PNC), negative = inhibition, % at 10 µM | hit rate 3.1% among 140,000;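 active = readout at or below -70, meaning at least 70% loss of cells showing the perinucleolar compartment, a nuclear body marking cancer cells; inconclusive = readout between -30 and a set limit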;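 note: plate controls were DMSO wells for no effect and camptothecin positive control wells for full effect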
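Read-out is percentage of cells bearing a perinucleolar compartment, from automated 20x imaging of fixed, Hoechst-stained PC3M PTB-GFP cells. Cells were seeded 4 h, then exposed 16 h to compound (23 nl of library stock) in duplicate plates.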
HPGD block: inhibitors of human 15-hydroxyprostaglandin dehydrogenase (HPGD) | P15428 | purified HPGD, NADH fluorescence kinetic, PGE2 substrate | Potency, µM, for inactives: top-dose activity change, negative = inhibition, most hits filed as inhibitors | hit rate 4.3% among 150,000; note: potency is the fitted concentration of half-maximal effect
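NADH formation kinetics: reaction with 30 uM PGE2 and 1 mM NAD+ (final), 20 nM enzyme, Tris-HCl pH 8 with Tween 20, after 15 min compound preincubation at room temperature. Fluorescence change, last versus first of five reads.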
ALDH1A1 inh: blocks purified human ALDH1A1 activity | Purified ALDH1A1, NADH fluorescence, propionaldehyde substrate | Potency, µM (titrated, usually from 75.3 µM), for the others: top-dose activity, negative = inhibition, actives largely listed as inhibitors | hit rate 7.3% among 220,000 | AID 1030;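 note: potency is the fitted concentration of half-maximal effect; plate controls were no enzyme wells and a reference inhibitor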
Target sequence (P00352 whole entry, looked up): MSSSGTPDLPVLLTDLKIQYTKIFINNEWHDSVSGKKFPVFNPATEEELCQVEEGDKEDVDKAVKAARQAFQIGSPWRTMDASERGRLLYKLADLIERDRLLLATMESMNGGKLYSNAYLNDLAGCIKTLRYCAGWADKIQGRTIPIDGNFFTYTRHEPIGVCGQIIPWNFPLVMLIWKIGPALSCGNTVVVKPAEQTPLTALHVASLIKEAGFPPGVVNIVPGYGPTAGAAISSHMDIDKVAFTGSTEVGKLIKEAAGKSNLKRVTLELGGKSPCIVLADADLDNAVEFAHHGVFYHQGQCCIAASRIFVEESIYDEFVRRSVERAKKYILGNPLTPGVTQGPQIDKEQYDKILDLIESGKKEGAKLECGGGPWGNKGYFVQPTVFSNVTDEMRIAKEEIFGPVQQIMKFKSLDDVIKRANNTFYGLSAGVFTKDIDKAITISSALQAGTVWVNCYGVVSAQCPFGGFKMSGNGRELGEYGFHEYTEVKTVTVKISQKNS
* hit, by the source's call; ? = inconclusive; · = not tested or not shown; [ ] = remark or other dose. Unless noted, calls come from the whole dose curve; as a rule, active = well fitted inhibition curve with a large enough effect (not every such curve was filed as active); inconclusive = small, poorly fitted or top-dose-only effect, or another doubt; inactive = no such curve, though single readings can be large or run the other way. Unless noted, % is set by controls: 0 for no effect and ±100 for the full control effect.

SMILES | PNC assembly inh | HPGD block | ALDH1A1 inh
CCOC(=O)C1=C(C)OC(N)=C(C#N)C1c1ccc(C)s1 (stereo not drawn) | · | · | 22.4µM*
Cc1cc(=O)oc2cc(OCC(=O)NCc3ccco3)ccc12 | -100.0* | ? | ?
COc1ccc(Cl)cc1NC(=O)COC(=O)CNC(=O)c1ccc([N+](=O)[O-])c(C)c1 | 41.4 | -20.1% | 8.9%
CCCCC/C=C\C/C=C\CCCCCCCCCC(=O)NC(C)C(=O)O (stereo not drawn) | · | -5.2% | 1.1%
C/C(=N\O)C1(C)N(O)C(C)(C)C(c2ccc(F)cc2)=[N+]1[O-] (stereo not drawn) | 51.0 | -15.3% | 13.0%
O=C(CSc1nnnn1-c1cccc2c1CCCC2)N1CCCC1 | 15.2 | -23.6% | 14.1µM*
COc1ccc2[nH]c(=O)c(C(c3nnnn3C(C)(C)C)N(Cc3ccco3)CC3CCCO3)cc2c1 (stereo not drawn) | -0.7 | ? | ?
COCCN1C(=O)c2ccc(C(=O)NCc3cccnc3)cc2C1=O | -17.9 | -7.2% | ?
CCOC(=O)c1sc(NC(=O)C2C3C=CC(C3)C2C(=O)O)nc1C (stereo not drawn) | -4.3 | -15.9% | 0.501µM*
N#Cc1cc2c([nH]c1=S)CCCCCC2 | -10.1 | 7.94µM* | 10µM*
COc1cccc(-n2nnnc2SCC(=O)NCCc2ccccc2)c1 | -11.7 | -15.4% | ?
CCOc1ccc(C2Oc3nc(SC)nnc3-c3ccccc3N2C(C)=O)cc1OC (stereo not drawn) | -1.5 | -12.7% | -3.8%
CC(=O)C(=Cc1ccc(O)cc1)C(C)=O | · | · | 7.08µM*
CCCCOC(=O)Nc1cccc(Cl)c1C | 16.8 | -22.2% | 1.3%
CCOC(=O)CSc1nnc(C)c(=O)[nH]1 | ? | 3.0% | 6.6%
Cc1ccc(C(=O)CSc2nnc(C(C)C)n2C)cc1C | · | · | 10.1%
CN(C)CCNc1nc2c(c(=O)n(C)c(=O)n2C)n1C | · | -4.8% | -8.6%[13.5 µM]
O=C(Nc1nccs1)c1ccc(-c2ccc([N+](=O)[O-])cc2)o1 | · | · | 22.4µM*
CC(=O)NC1C(=O)N(CCc2ccccc2)c2ccc(Br)cc21 (stereo not drawn) | 25.2 | -15.3% | ?
O=C(Nc1nc2c(s1)CCCC2)c1cccs1 | -0.7 | -25.5% | -4.7%
CC(C)Cn1c(/C=C/c2ccco2)nc2ccccc21 | 5.8 | ? | ?
Cc1ccc(NC(=O)c2ocnc2C)cc1Cl | -1.3 | -16.7% | ?
COC(=O)CSc1nc(C2CC2)cc(C(F)(F)F)c1C#N | 10.5 | -3.4% | -1.7%
COC(=O)C/C=C/[C@@H](C)[C@H](OC)c1c(Br)ccc2c1OCO2 | · | -16.0% | 1.2%
CN(C)CCNc1oc(COc2ccc(-c3ccccc3)cc2)nc1C#N | ? | · | 1.5%
SMILES | PNC assembly inh | HPGD block | ALDH1A1 inh
COC(=O)/C(=N\Nc1ccccc1)Sc1nnc(-c2ccc(OC)cc2)n1C | 18.3 | -11.6% | -9.2%
CN1CCN(CC(O)(c2ccc(Cl)cc2)c2ccc(Cl)cc2)CC1 | · | · | -2.2%
COc1ccc(OCCCC(=O)Nc2nc(-c3ccccn3)cs2)cc1 | · | · | 31.6µM*
COc1cccc(-n2nnnc2SCC(=O)c2cc(OC)ccc2OC)c1 | -21.4 | ? | -21.9%
COc1cc(/C=C2\SC(N3CCc4ccccc4C3)=NC2=O)cc(OC)c1OC | -1.0 | -17.5% | ?
CC(=O)Nc1ccc(OC[C@@H](O)CNC(C)C)cc1 | · | 1.0% | 2.0%
Cc1ccc2ncnc(NCCCCCC(=O)O)c2c1 | · | · | -2.0%
COCC(=O)O | · | -1.8% | -9.9%
Cc1cnc(C)c(N2CCN(Cc3nc(-c4cccc(F)c4F)oc3C)CC2)n1 | · | · | -5.8%
Oc1ccc(C2C(c3ccccc3)=NN=C(c3ccc(Cl)cc3)N2O)c(O)c1 (stereo not drawn) | -19.8 | -3.9% | 11.2µM*
COCCCn1c(SCC(=O)N2CC(=O)Nc3ccccc32)nnc1-c1ccoc1C | -23.1 | -12.0% | -6.6%
Cc1nc(NC(=O)CSc2cc(C)c3ccccc3n2)c(Cl)cc1Cl | 34.7 | · | 1.7%
COCCNc1nnc(SCC(=O)Nc2sc3c(c2C(=O)c2ccccc2)CCCC3)s1 | 6.8 | -26.4% | 28.2µM*
CCOC(=O)C1=C(C)NC(C)=C(C(=O)OCC)C1C(=O)OCC(=O)N1CCC(C)CC1 | 19.2 | -11.2% | 0.3%
CSCCC1COC(c2cccs2)=N1 (stereo not drawn) | · | · | 9.4%
CC(=C1C(=O)c2ccccc2C1=O)N1CCc2ccccc2C1 | ? | -12.8% | 8.91µM*
CCN1CCc2c(OCc3ccccc3)cccc2C1=O | · | · | -0.1%
O=C1OCC(CO)(CO)N=C1NNc1ccccc1Cl | ? | -17.6% | 4.7%
O=C(NCc1ccccc1)C1CCC1 | ? | 20µM* | 20.1%
CCCCNC(=O)c1ccc2c(c1)ncn2C1CCCCC1 | 1.8 | 22.4µM* | -3.3%
CC(NC(=O)Nc1cccc([N+](=O)[O-])c1)(C(F)(F)F)C(F)(F)F | 39.1 | -14.6% | -5.0%
CCOc1ccccc1NC(=O)CCn1cccc1 | · | · | 12.5%
COC(=O)[C@@]1(Cc2ccccc2)[C@H]2c3cc(C(=O)N4CCCC4)n(Cc4ccc(C(F)(F)F)nc4)c3C[C@H]2CN1C(=O)c1ccccc1 | · | -10.1% | -1.9%
CC/C(=N/NC(=O)c1ccc(Br)cc1)c1ccc(OCCN2CCOCC2)cc1 | 1.3 | -3.7% | ?
CCN(CC)S(=O)(=O)c1ccc(NC(=O)c2cc(C(=O)OC)cc([N+](=O)[O-])c2)cc1 | 54.9 | · | ?
SMILES | PNC assembly inh | HPGD block | ALDH1A1 inh
O=C(NNc1ccccc1[N+](=O)[O-])NC1CCCCC1 | · | · | 25.1µM*
CN1CCN(C(=O)CCC(=O)c2ccc(F)cc2)CC1 | -8.2 | -17.3% | -10.7%
Cc1cc(C)c(C#N)c(SCC(=O)N(C)C2CCCCC2)n1 | ? | -26.4% | 17.8µM*
Cc1nnc(SCc2cccc([N+](=O)[O-])c2)[nH]c1=O | · | · | -4.9%
CN(Cc1ccccc1)Cc1nc2c([nH]1)c(=O)n(C)c(=O)n2C | -100.0* | -6.5% | -1.2%
N#CC(c1ccc(Cl)cc1)c1cccc(Cl)n1 (stereo not drawn) | · | · | 11.5%
CCOC(=O)c1cc2ccc(OC)c(OC)c2c(=O)s1 | 4.4 | -18.9% | -1.7%
COc1cccc(-c2[nH]nc3c2C(c2ccoc2)C(C#N)=C(N)O3)c1 (stereo not drawn) | -22.8 | 28.2µM* | 12.6µM*
CCOc1ccc(C(=O)NN2C(=O)C3C4C=CC(O4)C3C2=O)cc1 (stereo not drawn) | 8.4 | 7.6% | 12.6µM*
Cc1ccccc1-n1c(C)nnc1SCc1cc(=O)oc2ccc3ccccc3c12 | -2.1 | -12.1% | ?
c1ccc2c(c1)OCC(c1nn3c(Cn4nnc5ccccc54)nnc3s1)O2 (stereo not drawn) | -6.8 | 10µM* | 11.2µM*
O=C(Nc1ccc2cn[nH]c2c1)c1c(Cl)cccc1Cl | -23.0 | 22.4µM* | -1.6%
O=C(CCN1C(=O)c2ccccc2C1=O)Nn1cnnc1 | 34.4 | -3.4% | -2.4%
O=C(Cc1cccs1)Nc1nc2c(s1)CCCC2 | -113.2* | -13.2% | ?
O=C(c1ccc(F)cc1)N1CCCCC(Sc2nnc3ccccn23)C1=O (stereo not drawn) | 48.4 | -9.6% | 0.3%
Cc1cccc(-n2c(N)cc(=O)nc2SCC(=O)Nc2nnc(CC(C)C)s2)c1 | -3.9 | -10.4% | 7.9%
CC1(C)C(=O)Nc2ccccc2N1C(=O)Cn1ncc(Cl)c(Cl)c1=O | · | · | 1.12µM*
